# In PubChem BioAssay (NCI):
# This is part of a sample that, as a whole, favours compounds with a hit. Of some 83,000 tested, about 20% had one in any assay.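 Single-dose data. Exposure time 48 hours. Values below 10 considered active.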 Calls of active or inactive are those of the source.
# Test system: UO-31 renal
# Test: NCI-60 one-dose screen, 48 h (100 = growth as untreated, 0 = no growth, -100 = all killed)
# Conditions: 10 µM unless noted
# Method: Growth inhibition of the UO-31 human tumor cell line is measured as a screen for anti-cancer activity. Cells are grown in 96 well plates and exposed to the test compound for 48 hours. Compounds are tested at a single concentration, which is 10^-5 M for most compounds. The reported endpoint is percent growth (GI% or GIPRCNT), where numbers from 0 - 100% represent growth inhibition, and numbers from -100% - 0 represent cell death. For example, a value of 40 represents 60% growth inhibition. A value of 0 means no net growth occurred over the course of the experiment. A value of -40 indicates 40% of cells at the beginning of the experiment died by the end of the experiment. A value of -100 means all cells are dead at the end of the experiment.
# NCI-60 Human Tumor Cell Lines Screen was performed using the standard one-dose NCI protocol, which is described in more detail at https://dtp.cancer.gov/discovery_development/nci-60/default.htm.
# Compounds with GIPRCNT values below 10 were considered active. Activity score was based on GIPRCNT using the following formula: […]
# Score is 0 for GIPRCNT values of 100 or above, 50 for GIPRCNT values of 0, and 100 for GIPRCNT values of -100.
row,SMILES,growth
1,CCCCCn1sc(=O)n(Cc2ccc(CNC(=O)OCc3ccc4cccc(O)c4n3)cc2)c1=O,-100% (active)
2,CC(C)CCSC1=CC(=O)c2ccccc2C1=O,-63.5% (active)
3,CC1(C)C(=O)/C(=C\c2cccnc2)C[C@]2(C)[C@H]3CC[C@@H]4[C@H]5[C@H](C(=O)/C=C/c6cccnc6)CC[C@]5(C(=O)O)CC[C@@]4(C)[C@]3(C)CC[C@@H]12,-32.9% [100 µM] (active)
4,CCOC(=O)COc1ccc2c(c1)O/C(=C\c1ccc(O)cc1)C2=O,78.5% (inactive)
5,Cc1cc(C)c(O)c(CNCCCCCCNCc2cc(C)cc(C)c2O)c1,-60.3% (active)
6,COc1ccc(-c2cc(-c3ccc(OC)c(OC)c3)nc(SCCCCCC(=O)NO)n2)cc1,68.6% (inactive)
7,CCc1cccc(Cl)c1,85.3% (inactive)
8,CCOC(=O)c1nc2c3ccccc3ccn2c1C(=O)OC,91.7% (inactive)
9,Cn1cc(-c2noc(-c3cn(C)c4ncc(Br)cc34)n2)c2cc(Cl)ccc21,71.8% (inactive)
10,O=C(CCCSc1nc(-c2ccccc2)cc(-c2ccccc2)n1)NO,-13.9% (active)
11,CCCC(NC(=O)OCc1ccccc1)C(=O)O (stereo not given),65.1% (inactive)
12,O=C(NCCCNC(=O)OCc1ccc2c(Br)cc(Br)c(O)c2n1)OCc1ccc2c(Br)cc(Br)c(O)c2n1,-100% (active)
13,Cc1ccc(S(=O)(=O)Nc2ccccc2)cc1N,81.2% (inactive)
14,O=C(NCc1ccccc1)C(Cl)Cl,91.5% (inactive)
15,O=C1NC(=O)C(Cc2ccccc2)(Cc2ccccc2)N1,93.6% (inactive)
16,COc1cc(OC)c(/C=C/C(=O)c2c(N)cc(OC)cc2OC)c(OC)c1,43.7% (inactive)
17,COc1ccc(NCc2cn(-c3ccc(C(=O)O)cc3)nc2-c2ccc(C(=O)O)cc2)cc1C(F)(F)F,88.1% (inactive)
18,CCc1ccc(-c2ccc(COc3ccc(CC4SC(=O)NC4=O)cc3)cc2)cc1 (stereo not given),61.1% (inactive)
19,COc1cc(NCc2ccccc2O)c2ncccc2c1,75.8% (inactive)
20,O=C1/C(=C/c2ccc(OCc3ccccc3)cc2)Oc2cc(OCCN3CCCCC3)ccc21,70.6% (inactive)

row,SMILES,growth
1,C#CCNC(=O)CC[C@]1(C)[C@H]2CC[C@@H]3[C@@H]([C@@](C)(O)CCC=C(C)C)CC[C@@]3(C)[C@]2(C)CC[C@H]1C(=C)C,-95.8% [100 µM] (active)
2,Fc1cc2[nH]ncc2c2c3c(c(-c4cn[nH]c4)nc12)CCCC3,-13.7% (active)
3,O=C(CCNCc1ccccc1)c1ccccc1,95.9% (inactive)
4,O=C(N[C@@H]1CCCc2ccccc21)[C@H](CCC(=O)N1CCN(C2CCCCC2)CC1)N1C(=O)[C@@H](N2C(=O)OC[C@@H]2c2ccccc2)[C@H]1/C=C/c1ccccc1,21% (inactive)
5,CCOC(=O)COc1c(C)cc(SSc2cc(C)c(OCC(=O)OCC)c(C)c2)cc1C,82.4% (inactive)
6,CC1=C/C(=C(\c2cc(C)c(O)c(C(=O)O)c2)c2c(Cl)cccc2Cl)C=C(C(=O)O)C1=O,67.8% (inactive)
7,Oc1c(CNCCNCc2cc(Cl)cc(Cc3ccccc3)c2O)cc(Cl)cc1Cc1ccccc1,-20% (active)
8,C=C(C)[C@@H]1CC[C@]2(C(=O)NCCCCCCN(CCCN)CCCN)CC[C@]3(C)[C@H](CC[C@@H]4[C@@]5(C)CC[C@H](OCCCN)C(C)(C)[C@@H]5CC[C@]43C)[C@@H]12,53.4% [100 µM] (inactive)
9,O=C1Nc2ccccc2/C1=C/C(=O)c1ccc(N2CCCC2)cc1,47.1% (inactive)
10,Cc1cccc(C[C@H](NC(=O)Nc2ccc(Cl)cc2F)C(=O)N[C@@H]2C(=O)N3C[C@H](OC(=O)CCN(C)C)C[C@H]3C(=O)N3CCCC[C@H]3C(=O)N[C@@H](C)C(=O)N3C[C@H](C)C[C@H]3C(=O)O[C@H]2C)c1,31.1% (inactive)
11,CC(C)C1=NOC(=O)C1=Cc1cn(-c2cccnc2)nc1-c1ccccc1,89.7% (inactive)
12,c1coc2occoc=2o1,92.5% (inactive)
13,O=C(Nc1cccc(F)c1)c1cc(=O)[nH]c2cc(Br)ccc12,51.5% (inactive)
14,C#C[C@]1(O)CC[C@H]2[C@@H]3CC=C4c5nc(Nc6ccccn6)sc5CC[C@]4(C)[C@H]3CC[C@@]21C,-24.4% (active)
15,Clc1ccc(N2CCN(CCCN3CCN(c4cccc(Cl)c4)CC3)CC2)cc1,36.6% (inactive)
16,c1nc(N2CCOCC2)c2[nH]ccc2n1,87.6% (inactive)
17,CN(C)c1ccc(N=Nc2ccc3ccccc3c2)cc1,57% (inactive)
18,N#C/C(C(=O)c1ccccc1)=C1/C(=O)Nc2ccccc21,73.4% (inactive)
19,CCOC(=O)CCC[P+](c1ccccc1)(c1ccccc1)c1ccccc1,87.5% (inactive)
20,C=CC1=C(C)C2=NC1=CC1=NC(=CC3=C(C)C4=C(O)C(C(=O)O)C(=C5NC(=C2)C(C)C5CCC(=O)O)C4=N3)C(CC)=C1C (stereo not given),73.6% (inactive)
